{"source": "PubChem BioAssay AID504834", "about": "(National Center for Advancing Translational Sciences (NCATS), 2011)", "note": "About 22,000 (6.9%) of roughly 320,000 compounds were called active. Roughly 27% stayed inconclusive and do not appear here. Shown is part of a subset that was picked to be rich in actives. Unmarked numbers belong to inactive results. Calls follow the shape of the dose curve; as a rule, active = well fitted inhibition curve with a large enough effect; inconclusive = small, poorly fitted or top-dose-only effect, or another doubt; inactive = no such curve, though single readings can be large or run the other way. % is scaled to controls: 0 for no effect and ±100 for the full control effect; potency is read from the fitted curve at half-maximal effect."}
{"test": "Primary qHTS for delayed death inhibitors of the malarial parasite plastid, 96 hour incubation", "details": "P. falciparum luciferase reporter growth; series mostly up to 28.7 µM; activity change, negative = inhibition: at the top concentration", "how_it_was_run": "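Compounds incubated with erythrocytes infected by luciferase-expressing P. falciparum (2% hematocrit, 0.05% parasitemia final) for 96 hours, 37 C in 5% CO2. Growth inhibition scored as decreased luciferase luminescence.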"}
{"smiles": "O=C(c1cc(COc2ccc(F)cc2F)on1)N1CCOCC1", "activity change, negative = inhibition": "-3.11%"}
{"smiles": "Cc1cc(SCc2c(F)cccc2Cl)nc(=O)[nH]1", "Potency": "11.7 µM (active)"}
{"smiles": "COc1ccc2cc(C(=O)NCC3CCCO3)[nH]c2c1", "note": "(configuration not stated)", "activity change, negative = inhibition": "102%"}
{"smiles": "COC(=O)c1ccc(CNC(=O)c2ccc3oc(C(C)C)nc3c2)cc1", "activity change, negative = inhibition": "18.4%"}
{"smiles": "CC(C)C(=O)NCC(c1cccs1)S(=O)(=O)c1ccc(F)cc1", "note": "(configuration not stated)", "activity change, negative = inhibition": "19.9%"}
{"smiles": "CN(CC(=O)Nc1c(Cl)cccc1Cl)C(=O)c1ccncc1", "activity change, negative = inhibition": "41.8%"}
{"smiles": "CCOC(=O)Nc1ccc2c(c1)N(C(=O)CCCl)c1ccccc1[S@]2=O", "activity change, negative = inhibition": "-14.6%"}
{"smiles": "CCCCc1ccc(NC(=S)NCCCN2CCOCC2)cc1", "activity change, negative = inhibition": "-2.79%"}
{"smiles": "O=C(O)CN1CCN(C(c2ccccc2)c2ccccc2)CC1", "activity change, negative = inhibition": "-16%"}
{"smiles": "O=C(O)c1cccc(S(=O)(=O)N2CC=C(c3ccccc3)CC2)c1", "activity change, negative = inhibition": "-9.09%"}
{"smiles": "O=C(NCC#CCSc1nnc(-c2cccc3ccccc23)o1)c1cccs1", "activity change, negative = inhibition": "-16.4%"}
{"smiles": "CC1CC(=O)Nc2ccccc2N1C(=O)COc1ccc2cc(Br)ccc2c1", "note": "(configuration not stated)", "activity change, negative = inhibition": "-10.8%"}
{"smiles": "CCCc1ccc(OCCNC(=O)c2ccccc2Br)cc1", "activity change, negative = inhibition": "-8.4%"}
{"smiles": "CCC(C)CCN1CCN=C1N(C)C", "note": "(configuration not stated)", "activity change, negative = inhibition": "51.7%"}
{"smiles": "O=S(=O)(NCCCN1CCOCC1)c1ccc(F)c(Cl)c1", "activity change, negative = inhibition": "-15.7%"}
{"smiles": "O=C(NCCc1ccccc1)C1CCC(Cn2c(=O)c3ccccc3n(Cc3cccnc3)c2=O)CC1", "note": "(configuration not stated)", "Potency": "6.57 µM (active)"}
{"smiles": "CCc1nn(CC(=O)N2CCN(CC)CC2)c(=O)c2cccn12", "activity change, negative = inhibition": "40.8%"}
{"smiles": "Cc1ccc(-c2noc(-c3ccccc3C(=O)NCC3CCCO3)n2)cc1", "note": "(configuration not stated)", "activity change, negative = inhibition": "23.6%"}
{"smiles": "CN(Cc1ccccc1)C(=O)C1CCCN(c2ncnc3c2nc2n3CCCCC2)C1", "note": "(configuration not stated)", "Potency": "14.7 µM (active)"}
{"smiles": "CCNC(=O)N1CCN(S(=O)(=O)c2ccc3c(c2)OCCCO3)CC1", "activity change, negative = inhibition": "-9.41%"}
{"smiles": "CCCCN(C)C(=O)c1ccc2c(c1)N(CC)C(=O)c1ccccc1S2(=O)=O", "Potency": "10.4 µM (active)"}
{"smiles": "Cn1c(=O)[nH]c(=O)c2c1nc(CN1CCN(c3ccccc3F)CC1)n2CCc1ccccc1", "activity change, negative = inhibition": "-25.9%"}
{"smiles": "Cc1ccc(C(=O)Nc2ccc3c(c2)OCO3)cc1S(=O)(=O)N1CCCCC1", "activity change, negative = inhibition": "46.5%"}
{"smiles": "O=[N+]([O-])c1ccc(N2CCN(c3ccc(F)cc3)CC2)cn1", "activity change, negative = inhibition": "-10.5%"}
{"smiles": "CCOC(=O)Cn1c(=O)n(Cc2ccc(OC)cc2)c(=O)c2cccnc21", "activity change, negative = inhibition": "28.9%"}
{"smiles": "CCC(C)N1CC(=O)N2Cc3[nH]c4ccccc4c3C[C@H]2C1=O", "note": "(some centres not stated)", "activity change, negative = inhibition": "3.67%"}
{"smiles": "Cc1ccccc1NC(=O)C(C)OC(=O)CCC(=O)N(CC(C)C)c1c(N)n(CC(C)C)c(=O)[nH]c1=O", "note": "(configuration not stated)", "activity change, negative = inhibition": "4.86%"}
{"smiles": "CCOC(=O)C1CCCN(C(=O)/C=C/c2ccc(OC)cc2)C1", "note": "(configuration not stated)", "activity change, negative = inhibition": "35.4%"}
{"smiles": "Cc1ccc(NC(=O)CCC(=O)c2ccc(Br)cc2)cc1", "activity change, negative = inhibition": "37%"}
{"smiles": "NC(=O)N1CCCC1C(=O)Nc1ccc(Cl)c(Cl)c1", "note": "(configuration not stated)", "activity change, negative = inhibition": "9.43%"}
{"smiles": "CCS(=O)(=O)Nc1cc(C(=O)OC)ccc1C(=O)OC", "Potency": "10.4 µM (active)"}
{"smiles": "O=C(C1=C[C@H](c2ccc(C(F)(F)F)cc2)C[C@H](OCc2ccc(CO)cc2)O1)N1CCN(Cc2ccccc2)CC1", "Potency": "13.1 µM (active)"}
{"smiles": "O=C(CNC(=O)c1ccccc1)Oc1ccc([N+](=O)[O-])cc1", "activity change, negative = inhibition": "1.08%"}
{"smiles": "CC(c1ccccn1)N(C)C(=O)c1ccc2nc(Cc3cccc(Cl)c3)oc2c1", "note": "(configuration not stated)", "activity change, negative = inhibition": "-1.98%"}
{"smiles": "COc1cc(OC)c(NC(=O)C2CCCN2C(=O)OCc2ccccc2)cc1Cl", "note": "(configuration not stated)", "activity change, negative = inhibition": "-25.4%"}
{"smiles": "Cc1noc(C)c1COc1ccc(C(=O)NCCOc2ccccc2)cc1", "activity change, negative = inhibition": "34.1%"}
{"smiles": "Cc1ccc(C(=O)N/C(=C/c2ccc(-c3cccc([N+](=O)[O-])c3)o2)C(=O)NCCCN(C)C)cc1", "activity change, negative = inhibition": "28.7%"}
{"smiles": "COc1ccccc1C(=O)COC(=O)CSCC(=O)Nc1cc(C)on1", "activity change, negative = inhibition": "11.2%"}
{"smiles": "COc1ccc(C)cc1NC(=S)N1CCOCC1", "Potency": "10.4 µM (active)"}
{"smiles": "CN1CCN(CC(=O)Nc2cccc([N+](=O)[O-])c2)CC1", "activity change, negative = inhibition": "-26%"}
{"smiles": "COc1ccc(C2=NN(C(=O)c3ccccc3C(=O)O)C(c3ccccc3O)C2)cc1", "note": "(configuration not stated)", "activity change, negative = inhibition": "64.5%"}
{"smiles": "CCN(C(=O)Cc1c(C(=O)O)n(CC)c2ccccc12)c1ccccc1C", "activity change, negative = inhibition": "41.7%"}
{"smiles": "CCCC1=Nc2cc(C(=O)NCc3ccco3)ccc2Sc2ccccc21", "Potency": "2.94 µM (active)"}
{"smiles": "Cn1c(=O)[nH]c(=O)c2c1[nH]c(=S)n2Cc1ccccc1", "activity change, negative = inhibition": "10.9%"}
{"smiles": "CCOC(=O)c1c(C)[nH]c(C)c1S(=O)(=O)NCCCc1ccco1", "activity change, negative = inhibition": "-4.17%"}
{"smiles": "Cc1cc(C(=O)OC(C)C(=O)NC2CCCCC2C)c(C)o1", "note": "(configuration not stated)", "activity change, negative = inhibition": "3.99%"}
{"smiles": "CC1CC1C(=O)OCC(=O)Nc1cccc(F)c1", "note": "(configuration not stated)", "activity change, negative = inhibition": "-4.3%"}
{"smiles": "COc1ccc(C2=NS(=O)(=O)N(C)C(C(=O)NC(C)c3ccccc3)=C2)cc1", "note": "(configuration not stated)", "activity change, negative = inhibition": "24.1%"}
{"smiles": "COc1ccc(-c2nc3c(s2)CCc2onc(-c4ccc(OC)cc4)c2-3)cc1", "activity change, negative = inhibition": "12.4%"}
{"smiles": "FCOC(C(F)(F)F)C(F)(F)F", "activity change, negative = inhibition": "117%"}
{"smiles": "CCCn1nc(C(=O)N2CCCc3ccccc32)c2ccccc2c1=O", "activity change, negative = inhibition": "-23.3%"}
{"smiles": "O=C(Cc1ccc(S(=O)(=O)N2CCOCC2)s1)NCCC(c1ccccc1)c1ccccc1", "Potency": "7.38 µM (active)"}
{"smiles": "O=C(NCCN1CCOC1=O)C1CCC(=O)N(CCc2ccc(Cl)cc2)C1", "note": "(configuration not stated)", "activity change, negative = inhibition": "-21.2%"}
{"smiles": "O=C(O)C(c1ccccc1)C1(O)CCCCC1", "note": "(configuration not stated)", "activity change, negative = inhibition": "37.9%"}
{"smiles": "O=C(Nc1ccccc1C(=O)N1CCOCC1)c1ccc(CSc2ccccc2)cc1", "activity change, negative = inhibition": "-3.39%"}
{"smiles": "Cc1ccc(C(=O)NCCNC(=O)c2cnccn2)cc1", "activity change, negative = inhibition": "0.273%"}
{"smiles": "CCC(C)(C)NC(=O)C(c1ccc(O)cc1)N(Cc1ccco1)C(=O)CCC(=O)Nc1ccccn1", "note": "(configuration not stated)", "activity change, negative = inhibition": "-2.26%"}
{"smiles": "CCN(CC)C(=O)C(=O)c1cn(CC(=O)NCc2ccc3c(c2)OCO3)c2ccccc12", "activity change, negative = inhibition": "30.1%"}
{"smiles": "COc1ccccc1NC(=O)CSc1nc2sc(C)c(C)c2c(=O)n1Cc1ccco1", "activity change, negative = inhibition": "19.6%"}
{"smiles": "COc1ccccc1C(=O)NC(=S)Nc1ccccc1N1CCCCC1", "activity change, negative = inhibition": "25.3%"}
{"smiles": "CN1CCN(Cc2nc3c(c(=O)n(C)c(=O)n3C)n2Cc2cccc3ccccc23)CC1", "activity change, negative = inhibition": "2.21% [at 5.75 µM]"}
{"smiles": "CC1CCN(C(=O)c2ccc3c(c2)NC(=O)CN3)CC1", "activity change, negative = inhibition": "29.3%"}
{"smiles": "O=C(CSc1ccc(C(F)(F)F)cc1[N+](=O)[O-])NCCOc1ccccc1", "Potency": "13.1 µM (active)"}
{"smiles": "C/C=C/c1ccc(OCC(=O)OCC(=O)Nc2c(C)nn(-c3ccccc3)c2C)c(OC)c1", "activity change, negative = inhibition": "9.93%"}
{"smiles": "COc1ccc(S(=O)(=O)NCC(=O)NCc2cc(=O)n(C)c(=O)n2C)cc1F", "activity change, negative = inhibition": "53.1%"}
{"smiles": "COc1cccc(Nc2nnc(SCC(=O)N3CC(C)OC(C)C3)s2)c1", "note": "(configuration not stated)", "activity change, negative = inhibition": "34.9%"}
{"smiles": "NS(=O)(=O)c1ccc(CCNC(=O)c2nc(CS(=O)(=O)c3ccc(Cl)cc3)no2)cc1", "activity change, negative = inhibition": "22.4%"}
